CHX counter – counter-screen hit for Shiga toxin inhibitors, cycloheximide | cell reporter, cycloheximide protein synthesis inhibition counterscreen | max response, % | hit rate 12% among 300,000; in the data active = max response mostly above about 13%, no sharp cut-off; inactive = mostly below about 14%; note: read at 38.3 µM for the half of the compounds with a filed dose
TbPYK inhibitor – inhibitors of Trypanosoma brucei pyruvate kinase. Potency, µM (titrated, usually from 76.8 µM), most hits filed as inhibitors. TbPYK enzyme, Kinase-Glo Plus ATP luminescence, 45 min. hit rate 0.12% among 410,000. Q57TT1; note: nearly all actives have a fitted effect of over 50% in size
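ADP (130 uM final) triggers the TbPYK reaction after compound addition; incubation is 45 min at room temperature. Kinase-Glo Plus is then added and luminescence imaged. Normalized data are fitted to concentration-effect curves.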
RE007 growth inh – less growth of the S. pombe RE007 Vpr strain. S. pombe RE007 Vpr strain, BacTiter-Glo ATP luminescence, 24 h. Potency, µM (top dose mostly 92.2 µM), actives largely listed as inhibitors. hit rate 0.21% among 360,000; active = well fitted falling curve with a large enough effect; inconclusive = small, poorly fitted or top-dose-only effect; inactive = no such curve, though single readings can be large or run the other way; note: nearly all actives have a fitted effect of over 50% in size
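Fission yeast RE007 carrying one integrated HIV-1 vpr copy, seeded at OD 0.01 in PMG+AL medium with 23 nL pinned compound. Grown 24 h at 30 degrees; viability read by BacTiter-Glo luminescence after 5 min.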
FBPA Giardia inh – Giardia lamblia aldolase inhibition; Potency, µM (top dose mostly 59.6 µM), most hits filed as inhibitors; purified Giardia FBPA; hit rate 0.71% among 290,000; note: nearly all actives have a fitted effect of over 55% in size
Target sequence (A8B2U2 whole entry, looked up): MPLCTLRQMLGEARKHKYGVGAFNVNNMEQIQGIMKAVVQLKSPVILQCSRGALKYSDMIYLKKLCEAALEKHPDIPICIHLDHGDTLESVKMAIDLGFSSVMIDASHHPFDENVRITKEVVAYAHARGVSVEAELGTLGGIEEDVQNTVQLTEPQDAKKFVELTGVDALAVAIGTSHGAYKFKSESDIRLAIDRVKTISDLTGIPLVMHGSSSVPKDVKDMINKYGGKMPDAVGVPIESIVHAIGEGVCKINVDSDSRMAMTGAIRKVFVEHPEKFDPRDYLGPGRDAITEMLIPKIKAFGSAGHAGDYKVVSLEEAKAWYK
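40 nM FBPA preincubated 10 min at RT with compound (up to 57.5 uM final), then substrate plus GAPDH/TPI/NAD/arsenate coupling and diaphorase/resazurin added. Fluorescence read after 20 min at RT, 525/598 nm.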
LmPK inhibitor – blocks Leishmania mexicana pyruvate kinase activity. Q27686. purified LmPK, Kinase-Glo ATP luminescence, 1 h. Potency, µM (doses to about 57.5 µM), hits mostly inhibitors. hit rate 0.37% among 290,000. AID 1721
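Purified LmPK (0.1 nM) converted ADP (0.1 mM) to ATP with PEP (0.5 mM) in imidazole buffer pH 7.2 with KCl and MgCl2, 1 h at room temperature. ATP was read by Kinase-Glo luminescence; data normalized to uninhibited and no-enzyme controls.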
Shiga inhibitor – blocks Shiga toxin action in Vero cells; Vero cells, Shiga toxin protein synthesis inhibition reporter; inhibition, % at 38.7 µM; hit rate 9.2% among 290,000; in the data active = inhibition mostly above about 28%, no sharp cut-off; inactive = mostly below about 43%
Of the large screens only hits and unclear results are named; the others gave an inactive call. The full list was thinned out, with hits kept by preference. Unless noted, calls come from the whole dose curve; as a rule, active = well fitted curve in the direction sought with a large enough effect; inconclusive = small, poorly fitted or top-dose-only effect, or another doubt; inactive = no such curve, though single readings can be large; an effect the other way counts as inactive or inconclusive.

CCC(=O)Nc1cccc(NC(=O)c2ccc(Br)cc2)c1	CHX counter 13.6
[O-]/C(=C(\C(=S)Nc1cccc2ccccc12)[n+]1ccccc1)c1ccc(OC(F)F)cc1	FBPA Giardia inh 22.3µM
Cc1c(C(=O)Nc2ccc3c(c2)OCCO3)cnn1C	CHX counter 47.5, Shiga inhibitor 77.6
Cc1ccc(-c2ccnc(-c3ccc(O)cc3)n2)cc1	CHX counter 31, Shiga inhibitor 80
O=C(NCCc1ccccc1Cl)c1ccc2c(c1)nc1n2CCCCC1	none (no result: CHX counter, RE007 growth inh, FBPA Giardia inh, LmPK inhibitor, Shiga inhibitor)
O=C(Nc1cccc(Cl)c1)N1CCN(Cc2ccccc2)CC1	CHX counter 21, Shiga inhibitor 41
O=C(Nc1nnc(-c2ccc3c(c2)CCCC3)o1)c1ccccc1	CHX counter 20, Shiga inhibitor active
CCN1C(=O)CSC1=Nc1cccc(C(=O)O)c1	none (no result: Shiga inhibitor)
O=C(O)/C=C/c1ccc(Oc2ncccn2)cc1	none
Cc1cc(=O)n2c(C(=O)Nc3ccc(C)c(Cl)c3)c(C(=O)Nc3ccccc3)sc2n1	none (no result: CHX counter, RE007 growth inh, FBPA Giardia inh, LmPK inhibitor, Shiga inhibitor)
C/C(=N/NC(=O)c1cccs1)c1ccc(NC(=O)COc2ccc(Cl)cc2)cc1	CHX counter 36, Shiga inhibitor 79
COc1ccc(NC(=O)C2CCCN(C(=O)c3cnn(-c4ccccc4)c3-n3cccc3)C2)cc1 (configuration not stated)	none (no result: CHX counter, RE007 growth inh, FBPA Giardia inh, LmPK inhibitor, Shiga inhibitor)
C/C(Cn1nc([N+](=O)[O-])cc1C)=N\NC(=O)c1ccc(O)cc1O	CHX counter 30
O=C(Nc1ccc2nc(-c3cccnc3)[nH]c2c1)c1ccccc1F	CHX counter 15
CCCCC(=O)Nc1ccc(N2CCCC2)cc1	none (no result: CHX counter, FBPA Giardia inh, LmPK inhibitor, Shiga inhibitor)
CSc1ccc(-c2nc3cccc(C)n3c2Nc2ccc(Cl)cc2)cc1	none (no result: CHX counter, RE007 growth inh, FBPA Giardia inh, LmPK inhibitor, Shiga inhibitor)
CS(=O)(=O)Oc1ccc2c(c1)O/C(=C\c1cccc([N+](=O)[O-])c1)C2=O	none
COc1ccc(S(=O)(=O)c2cc3cc(C(C)(C)C)cc(O)c3oc2=O)cc1	none (no result: CHX counter, RE007 growth inh, FBPA Giardia inh, LmPK inhibitor, Shiga inhibitor)
CCOC(=O)c1c(S(=O)(=O)N2CCC(C(=O)Nc3ccc(OCC)cc3)CC2)c(C)n(C)c1C	none (no result: CHX counter, RE007 growth inh, FBPA Giardia inh, LmPK inhibitor, Shiga inhibitor)
COc1ccc(NC(=O)c2cccnc2)cc1	none
CCc1nnc(NC(=O)CSc2ccc(Cl)cc2)s1	none
Cc1nn2c(C)c(C(=O)NC(C)(C)C)cnc2c1-c1ccc(F)cc1	none (no result: CHX counter, RE007 growth inh, FBPA Giardia inh, LmPK inhibitor, Shiga inhibitor)
CCC(=O)n1nc(-c2ccc(Cl)cc2)nc1SC	CHX counter 32, RE007 growth inh inconclusive, Shiga inhibitor 68
c1ccc(Nc2nc3ccccc3[nH]2)nc1	CHX counter 70, Shiga inhibitor 86
Fc1cccc(-n2ncc3c2ncn2nc(Cc4ccccc4)nc32)c1	none (no result: CHX counter, RE007 growth inh, FBPA Giardia inh, LmPK inhibitor, Shiga inhibitor)
CC1CC1C(=O)Nc1nc2ccc(S(C)(=O)=O)cc2s1 (configuration not stated)	CHX counter 28.0, Shiga inhibitor 59.1
CCOc1ccc(CCNC(=O)C2CCN(C(=O)c3cc4sccc4n3CC)CC2)cc1OCC	none (no result: CHX counter, RE007 growth inh, FBPA Giardia inh, LmPK inhibitor, Shiga inhibitor)
CCOc1ccc2nc(N3CCCC(C(=O)NCC4CCCO4)C3)sc2c1 (configuration not stated)	CHX counter 45, Shiga inhibitor 75
COc1cccc(NC(=O)c2ocnc2C)c1	CHX counter 25, LmPK inhibitor inconclusive, Shiga inhibitor 63
CC(=O)n1nc(-c2ccco2)nc1SCc1ccccc1	CHX counter 18.9
O=C(Nc1nnc(-c2cccs2)o1)c1cccc(Oc2ccccc2)c1	FBPA Giardia inh inconclusive
Cc1cc(C(=O)CSc2n[nH]c(N)n2)c(C)n1-c1ccccc1	CHX counter 37, Shiga inhibitor 50
COc1cccc(NC(=O)Cn2c(=O)n(CCCCC(=O)NCc3ccccc3Cl)c(=O)c3ccccc32)c1	none (no result: CHX counter, RE007 growth inh, FBPA Giardia inh, LmPK inhibitor, Shiga inhibitor)
CCN1C(=Nc2ccc(Cl)cc2)SC/C1=C\C(=O)OC	CHX counter 22
Cc1ccc(N2N=C(c3ccc(F)cc3)CC2c2ccco2)cc1 (configuration not stated)	CHX counter 30, Shiga inhibitor 46
Cc1cccc(-n2ncc3c(N4CCCCCC4)ncnc32)c1	none (no result: CHX counter, RE007 growth inh, FBPA Giardia inh, LmPK inhibitor, Shiga inhibitor)
Cc1ccc(S(=O)(=O)n2c(N)nc3ccccc32)cc1	none (no result: Shiga inhibitor)
Fc1ccc(CNc2ncnc3c2c(-c2ccccc2)cn3-c2ccccc2)cc1	none (no result: CHX counter, RE007 growth inh, FBPA Giardia inh, LmPK inhibitor, Shiga inhibitor)
C/C(=N\NC(=O)c1c([N+](=O)[O-])c(C)nn1C)c1ccc(NC(=O)c2ccc(C)o2)cc1	CHX counter 25, Shiga inhibitor 51 (no result: FBPA Giardia inh)
